TcdB inh: TcdB glycohydrolase inhibitors, primary screen, biochemical, single point, plate reader; TcdB glycohydrolase enzymatic assay; AID 652162, 2013; hit rate 0.24% among 350,000; Toxin B (Clostridioides difficile), P18177; inhibition, % at 9.99 µM; in the data active means inhibition above about 10%
MazEF act: activators of E. coli MazEF toxin-antitoxin RNase, primary screen, biochemical, fluorescence, uHTS; hit rate 0.32% among 350,000; FAM/BHQ RNA-DNA oligo cleavage fluorescence, 5 h; activation, % at 20 µM; in the data active means activation above about 50%
Target sequence (P0AE70 whole entry, looked up): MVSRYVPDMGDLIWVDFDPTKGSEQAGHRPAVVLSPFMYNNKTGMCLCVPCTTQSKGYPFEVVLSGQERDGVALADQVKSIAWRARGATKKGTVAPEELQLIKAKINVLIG
Sa RN4220 lethal: growth inhibition of S. aureus RN4220, primary screen, OD600. hit rate 0.33% among 330,000. inhibition, % (no concentration beside the values). 16 h; in the data active means inhibition above about 85%
Mtb hypoxia inh: PubChem AID 1159583; M. tuberculosis hypoxia-regulated fluorescent reporter, fluorescence; fluorescence inhibition, % (no concentration beside the values); hit rate 0.1% among 300,000; in the data active means fluorescence inhibition mostly above about 23%, no sharp cut-off; inactive means mostly below about 17%
PfHsp40 rescue: rescue of yeast from PfHsp40 toxicity, primary screen, S. cerevisiae, ATP luminescence | S. cerevisiae expressing PfHsp40, growth rescue | growth rescue, % at 12.5 µM | hit rate 0.68% among 340,000 | AID 504582, 2011; in the data active means growth rescue above about 28%, passing the limit was not always enough;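 further: yeast W303a lacking pdr1 and pdr3 grown in galactose medium; growth measured after three days at 30 °C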
Sa ugtP lethal: growth inhibition of ugtP-null S. aureus, primary screen, RN4220 ugtP deletion, OD600; 16 h; growth inhibition, % (concentration not given with the values); hit rate 0.54% among 330,000; AID 1259309, 2017; in the data active means growth inhibition above about 68%
A number is an active result. Most compounds without a hit are left out; they make up all but 1.3% or so of the library.

Results for C[C@@H]1CN([C@@H](C)CO)C(=O)c2cc(NS(=O)(=O)c3ccc(F)cc3)ccc2O[C@@H]1CN(C)C(=O)Nc1ccc(F)cc1 ?
TcdB inh: inactive

What do the screens show for `COc1ccccc1C(=O)Nc1ccc2c(c1)C(=O)N(C)C[C@H](OC)[C@H](C)CN(C(C)=O)[C@@H](C)CO2`?
TcdB inh: inactive

How did CC(=O)/C(N=Nc1cc2c(c([N+](=O)[O-])c1C)C(C)(C)CC2(C)C)=C(\C)O do in these assays?
TcdB inh: inactive; MazEF act: inactive; Sa RN4220 lethal: inactive; Mtb hypoxia inh: inactive; Sa ugtP lethal: 89

Results for Nc1nn2cc(-c3ccc(Br)cc3)nc2c2ccccc12 ?
TcdB inh: inactive; MazEF act: inactive; PfHsp40 rescue: 91

How did Cc1ccc(N=Cc2nc(-c3ccc(C)cc3)oc2O)cc1 do in these assays?
TcdB inh: inactive; MazEF act: inactive; Sa RN4220 lethal: inactive; Mtb hypoxia inh: inactive; PfHsp40 rescue: inactive; Sa ugtP lethal: inactive

Results for CC1CCC(C(C)C)C(OC(=O)CSc2nc(N)cc(=O)[nH]2)C1 (configuration not stated) ?
TcdB inh: inactive; MazEF act: inactive; Sa RN4220 lethal: inactive; Mtb hypoxia inh: inactive; PfHsp40 rescue: inactive; Sa ugtP lethal: inactive

How did CCc1ccc(C(C)=NNS(=O)(=O)c2ccc(OC)cc2)s1 do in these assays?
Sa RN4220 lethal: inactive; Mtb hypoxia inh: inactive; Sa ugtP lethal: inactive

How did C/C(C=NNC(=O)CCn1nnc2ccccc21)=C\c1ccccc1 do in these assays?
Sa RN4220 lethal: inactive; Mtb hypoxia inh: inactive; Sa ugtP lethal: inactive

Results for CC1CCc2cc(F)cc3c(=O)c(C(=O)O)cn1c23 (configuration not stated) ?
TcdB inh: inactive; MazEF act: inactive; Sa RN4220 lethal: 97; Mtb hypoxia inh: inactive; PfHsp40 rescue: inactive; Sa ugtP lethal: 99

How did COC(=O)C(O)(c1ccc(NC(=O)Oc2ccccc2)cc1)C(F)(F)F (configuration not stated) do in these assays?
MazEF act: inactive; Sa RN4220 lethal: inactive; Mtb hypoxia inh: inactive; PfHsp40 rescue: inactive; Sa ugtP lethal: inactive

What do the screens show for `CCOC(=O)NNc1ccc2nonc2c1[N+](=O)[O-]`?
MazEF act: inactive; PfHsp40 rescue: 124

Results for O=C(Nc1ccncc1)Nc1cccc(C(F)(F)F)c1 ?
TcdB inh: inactive; MazEF act: inactive; Sa RN4220 lethal: inactive; Mtb hypoxia inh: inactive; PfHsp40 rescue: inactive; Sa ugtP lethal: inactive

How did Cc1cc(C)nc(NN=Cc2c[nH]c3ccccc23)n1 do in these assays?
Sa RN4220 lethal: inactive; Mtb hypoxia inh: inactive; Sa ugtP lethal: inactive

Results for COc1cc(/C=C/[N+](=O)[O-])ccc1OC(=O)c1cc2ccccc2oc1=O ?
TcdB inh: inactive; MazEF act: inactive; Sa RN4220 lethal: inactive; Mtb hypoxia inh: inactive; PfHsp40 rescue: 118; Sa ugtP lethal: inactive

Results for Cc1ccc(NS(=O)(=O)c2ccc(-c3cnc(C4CC4)o3)cc2)cc1 ?
TcdB inh: inactive; MazEF act: inactive; Sa RN4220 lethal: inactive; Mtb hypoxia inh: inactive; PfHsp40 rescue: inactive; Sa ugtP lethal: inactive

How did COc1cccc(C=NNC(=O)c2c(C)nc3ccc(Br)cn23)c1 do in these assays?
Sa RN4220 lethal: inactive; Mtb hypoxia inh: inactive; Sa ugtP lethal: inactive

What do the screens show for `O=C(Nc1ccc(Cl)cc1)NC1CCCC1Cc1ccco1` (configuration not stated)?
MazEF act: inactive; Sa RN4220 lethal: inactive; Mtb hypoxia inh: inactive; PfHsp40 rescue: inactive; Sa ugtP lethal: inactive

What do the screens show for `CCc1sc(N(C(=O)Cc2ccccc2)c2ccccc2F)nc1-c1ccc(C)cc1`?
TcdB inh: inactive; MazEF act: inactive; Sa RN4220 lethal: inactive; Mtb hypoxia inh: inactive; PfHsp40 rescue: inactive; Sa ugtP lethal: 85

What do the screens show for `COc1ccc(-c2oc3ccccc3c2C#Cc2cncn2C)cc1`?
TcdB inh: inactive; MazEF act: inactive; PfHsp40 rescue: 336

How did NC(=NN=Cc1ccc(O)cc1)c1nonc1N do in these assays?
Sa RN4220 lethal: inactive; Mtb hypoxia inh: inactive; Sa ugtP lethal: inactive

How did Cn1c(-c2ccccc2)cc2c3no[n+]([O-])c3ccc21 do in these assays?
MazEF act: inactive; Sa RN4220 lethal: inactive; Mtb hypoxia inh: 47; PfHsp40 rescue: inactive; Sa ugtP lethal: inactive

What do the screens show for `S=C(NN=C1C2CN3CCN(C2)CC1(c1ccccc1)C3)Nc1ccccc1`?
Sa RN4220 lethal: inactive; Mtb hypoxia inh: inactive; Sa ugtP lethal: inactive

Results for COc1ccc(Nc2nc(-c3ccccc3O)nc3ccccc23)cc1 ?
TcdB inh: inactive; MazEF act: inactive; Sa RN4220 lethal: inactive; Mtb hypoxia inh: inactive; PfHsp40 rescue: inactive; Sa ugtP lethal: 94

Results for CN1C(=O)c2cc(NC(=O)c3cccs3)ccc2OC[C@@H]2O[C@@H](CC(=O)N3CCOCC3)CC[C@@H]21 ?
TcdB inh: inactive

How did CCOC(=O)c1sc2nc(CC(=O)OC)nc(NCCN(CC)CC)c2c1C do in these assays?
MazEF act: inactive; Sa RN4220 lethal: inactive; Mtb hypoxia inh: inactive; PfHsp40 rescue: 74; Sa ugtP lethal: inactive

Results for Cc1ccc(S(=O)(=O)N(CC(=O)N/N=C\c2cccs2)c2cccc3cccnc23)cc1 ?
TcdB inh: inactive; MazEF act: 51; PfHsp40 rescue: inactive

How did CCCNC(=O)C[C@@H]1C[C@H]2c3cc(NC(=O)NC4CCCC4)ccc3O[C@H]2[C@H](CO)O1 do in these assays?
TcdB inh: inactive

What do the screens show for `O=C1/C(=N\S(=O)(=O)c2cccs2)C([n+]2cccc(Cc3ccccc3)c2)=C([O-])c2ccccc21`?
MazEF act: 271; Sa RN4220 lethal: inactive; Mtb hypoxia inh: inactive; PfHsp40 rescue: inactive; Sa ugtP lethal: inactive

What do the screens show for `COc1ccc(C2CC(=O)C=C(c3cccc(OCc4ccccc4)c3)C2)cc1` (configuration not stated)?
Sa RN4220 lethal: inactive; Mtb hypoxia inh: inactive; Sa ugtP lethal: inactive

What do the screens show for `CNc1nc(C23CC4CC(CC(C4)C2)C3)cs1`?
TcdB inh: 12; MazEF act: inactive; Sa RN4220 lethal: inactive; Mtb hypoxia inh: inactive; PfHsp40 rescue: inactive; Sa ugtP lethal: inactive

How did Cc1cnc(C(=O)OCC(=O)Nc2c(Cl)cc(Cl)cc2Cl)cn1 do in these assays?
TcdB inh: inactive; MazEF act: inactive; Sa RN4220 lethal: inactive; Mtb hypoxia inh: inactive; PfHsp40 rescue: 63; Sa ugtP lethal: inactive

How did COC(=O)c1cc2c(cc1[N+](=O)[O-])OCO2 do in these assays?
TcdB inh: inactive; MazEF act: inactive; Sa RN4220 lethal: inactive; Mtb hypoxia inh: inactive; PfHsp40 rescue: inactive; Sa ugtP lethal: inactive

How did C[C@H]1CN([C@@H](C)CO)C(=O)c2cc(Br)cnc2O[C@@H]1CN(C)C(=O)NC1CCCC1 do in these assays?
TcdB inh: inactive
